Assay outcomes as filed in PubChem.
AMA1-RON2 inh = inhibitors of Plasmodium falciparum AMA1-RON2 interaction. Potency, µM (top dose mostly 58.2 µM), for the others: at the highest dose activity change, negative = inhibition, usual class: inhibitors. hit rate 0.2% among 360,000. AlphaScreen AMA1-biotinylated RON2 peptide binding; active = well fitted inhibition curve with a large enough effect; inconclusive = small, poorly fitted or top-dose-only effect; inactive = no such curve, though single readings can be large or run the other way;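 also: potency is read from the fitted curve at half-maximal effect; 0% = vehicle wells and -100% = peptide control; nearly all actives have a fitted effect of over 45% in size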
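AMA1 (3D7) with his tag at 25 nM final met compounds first, then biotinylated RON2 peptide at 25 nM; detection used donor plus acceptor beads, 10 µg/mL apiece, read by AlphaScreen after 30 min at room temperature.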
LASV entry inh = blocks Lassa virus binding to or entry into cells. Potency, µM (titrated, usually from 37.9 µM), for the others: at the top dose activity change, negative = inhibition, actives largely listed as inhibitors. AID 540256. hit rate 1.2% among 300,000. Lassa virus pseudotype entry inhibition, cell reporter; calls by dose curve; tested in HEK293 cells; also: potency is read from the fitted curve at half-maximal effect; % is scaled to controls: 0 for no effect and ±100 for the full control effect; nearly all actives have a fitted effect of over 50% in size
MARV entry inh = inhibitors of Marburg virus binding or cell entry; Marburg virus pseudotyped entry inhibition, cell reporter; Potency, µM (top dose mostly 37.8 µM), for inactives: top-dose activity change, negative = inhibition, most hits filed as inhibitors; hit rate 1.8% among 300,000; AID 540276; calls by dose curve; tested in HEK293 cells; also: potency is read from the fitted curve at half-maximal effect; % is scaled to controls: 0 for no effect and ±100 for the full control effect
Shiga inhibitor = inhibitors of Shiga toxin in Vero cells. Vero cells, Shiga toxin protein synthesis inhibition reporter. hit rate 9.2% among 290,000. inhibition, % at 38.7 µM; in the data active = inhibition mostly above about 28%, no sharp cut-off; inactive = mostly below about 43%; also: 0% is about no effect
Cycloheximide cs = affects cycloheximide protein synthesis inhibition readout, counter-screen | cell reporter, cycloheximide protein synthesis inhibition counterscreen | max response, % | hit rate 12% among 300,000; in the data active = max response mostly above about 13%, no sharp cut-off; inactive = mostly below about 14%; also: read at 38.3 µM for the half of the compounds with a filed dose; 0% is about no effect
Active calls of the source: *; ? = inconclusive; . = no result given; + = active, no number; ! = a repeat was not active; [ ] = dose if it differs, or a comment. Shown is part of a subset that was picked to be rich in hits.

SMILES	AMA1-RON2 inh	LASV entry inh	MARV entry inh	Shiga inhibitor	Cycloheximide cs
COc1ccc2c(c1)CCC1C2CC[C@@]2(C)C1CC[C@@H]2NCCCCCCN1C(=O)C=CC1=O (stereo not given in full)	.	1%	?	.	.
O=C(N/N=C/c1ccc2c(c1)OCO2)C1CC1	26%	.	.	49*	37*
COc1cccc(/C=C(\C#N)c2nc3ccccc3[nH]2)c1OCC(=O)O	15%	.	.	67*	31*
CC1CCN(c2nc(Cl)nc(Nc3ccc([N+](=O)[O-])cc3)n2)CC1	0%	-5%	?	-4	-3
CC(/C=C/c1ccc(C)o1)=C\C(=O)O	17%	.	1%	-13	-3
N[C@H](Cc1ccc(N(CCCl)CCCl)cc1)C(=O)O	.	.	5.8µM*	.	.
Cc1ccc(-n2c(C)cc(C(=O)CN3CCOCC3)c2C)cc1	-11%	.	8%[46.1 µM]	85*	46*
CN(C)CCCC1(c2ccc(F)cc2)OCc2cc(C#N)ccc21 (stereo not given)	-2%	?	16µM*!	-16	-2
Cc1cccc(N=C(N2CCOCC2)P(=O)(N2CCOCC2)N2CCOCC2)c1	-8%	-2%	-6%	-7	-1
CCn1c(NC(=S)Nc2ccccc2)nc2ccccc21	58%	3%	0%	53*	29*
Cc1cc(C(=O)COc2cccnc2[N+](=O)[O-])c(C)n1-c1ccccc1F	-16%	.	.	87*	40*
O=c1[nH]c2ccccc2nc1-c1cccs1	3%	2%	13%	120*	43*
O=C(N/N=C/c1ccc[nH]1)c1ccc2c(c1)OCO2	-21%	-9%	0%[46.1 µM]	109*	37*
CCCNC(=O)C(NS(=O)(=O)c1ccc2c(c1)c(=O)n(C)c(=O)n2C)c1ccccc1 (stereo not given)	-1%	.	-1%	0	15*
Cc1ccc2nc(-c3ccncc3)[nH]c2c1	10%	-14%[46.1 µM]	?	83*	47*
NC(=O)c1ccccc1NC(=O)c1ccc2c(c1)OCO2	3%	.	.	55*	41*
CC(C)C(=O)Nc1cccc(COc2ccccc2CN(Cc2ccccc2)C(=O)OC(C)(C)C)c1	4%	.	.	.	.
Oc1ccccc1CNCCCN1CCOCC1	3%	-8%	15%	.	-1
COc1ccc(C(=O)OCC(=O)c2ccc(CNC(C)=O)s2)cc1	-14%	0%	?	.	.
COc1ccc(-n2c(=O)c3c4c(sc3n(Cc3c(F)cccc3Cl)c2=O)CN(C(C)=O)CC4)cc1OC	.	-10%[46.1 µM]	.	.	.
CSc1cccc(NC(=O)CN(C)S(=O)(=O)c2ccc(F)cc2)c1	-8%	0%	?	4	-2
CN1CCN(c2nc(Nc3ccc(F)cc3)nc(Nc3ccc(F)cc3)n2)CC1	-7%	.	.	-8	-9
CN(C)S(=O)(=O)c1ccc(NC(=O)CCNC(=O)c2ccc([N+](=O)[O-])cc2)cc1	-10%	-9%[46.1 µM]	-6%[46.1 µM]	0	3
Clc1ccccc1OCc1nc(-c2ccncc2)no1	26%	-20%	?	86*	49*
O=C(CSc1ncccc1-c1nc2ccccc2[nH]1)N1CCCCC1	-3%	5%	-3%	79*	34*
SMILES	AMA1-RON2 inh	LASV entry inh	MARV entry inh	Shiga inhibitor	Cycloheximide cs
COc1ccccc1CNC(=O)c1cc2ccc3ccc(C)[nH]c3c2n1	.	-1%[46.1 µM]	.	.	.
O=c1cc(S(=O)(=O)Cc2ccccc2)[nH]c(=O)[nH]1	0%	10%[46.1 µM]	0%[46.1 µM]	.	.
CC(=O)Nc1ccn(-c2ccccc2)n1	26%	9%	?	52*	31*
Cc1ccc(C2(C)NC(=O)N(CC(=O)NC3CCCCC3)C2=O)cc1 (stereo not given)	1%	28%	-11%[46.1 µM]	.	.
CC1(C)CC2CC(C)(CN2S(=O)(=O)c2ccc(C(=O)Nc3cccc(S(=O)(=O)N4CCOCC4)c3)cc2)C1 (stereo not given)	-1%	?	5.2µM*	-7	3
Cc1cc(C)c2nc(NC(=O)c3ccc([N+](=O)[O-])o3)sc2c1	-2%	?	-5%	.	-2
O=C(Nc1cccc([N+](=O)[O-])c1)NC1CCCCCCC1	-10%	?	?	81*	32*
CC(NC(=O)c1cccc(Cn2cc([N+](=O)[O-])cn2)c1)c1ccc(C(C)(C)C)cc1 (stereo not given)	-5%	-23%	?	14	11
C#CC1(NC(=O)NC(C)C)CCCCC1	-3%	.	.	-4	3
C/C(CC(=O)NC12CC3CC(CC(C3)C1)C2)=N\NC(=O)c1ccc(C)cc1	97%	8%	?	18*	10*
O=[N+]([O-])c1ccccc1Nc1nc(-c2cccnc2)cs1	?	.	.	.	26*
CCOc1cc(C=NN2CCCCCC2)ccc1O	-21%	1%	0%	.	.
CC(C)Oc1cccc(C(=O)Nc2ccc(N3CCN(C)CC3)cc2)c1	-20%	.	.	.	26*
CCCCCC(=O)N1C[C@@H](n2cc(C3CC3)nn2)[C@H](O)C[C@H]1c1ccccc1	.	13%[46.1 µM]	.	.	.
